Laboratory results as given in PubChem BioAssay AID652154 (Broad Institute, 2013).
In all, about 360,000 compounds went through this assay and about 4,200 (1.2%) were called active. For the sample, actives were picked, then their nearest neighbours and some compounds at random. A number with no mark means an inactive call.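 The calls were made as follows: active = mean replicate inhibition at least 60% with every replicate also reaching 60%; inconclusive = only one of the two criteria is met; inactive = mean below 60% and not all replicates reaching 60%.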

Assay: inhibitors of PAX8-driven TPO luciferase reporter, primary screen, RMG-I cells, single concentration (AID 652154);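 also: luciferase light reporting Pax8 driven TPO promoter activity; plate controls were median of neutral control wells for no effect and mitoxantrone controls for full effect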
Conditions: SteadyGlo, 24 h, at 12.6 µM, stronger effect = higher value

Question: With `Clc1ccc2nc(-c3ccccc3)nc(C(Cl)Cl)c2c1` as the compound, how does the inhibition read?
Answer: 32.4%

Question: For `CC(=O)Nc1c2c(nn1-c1cccc(C)c1)CSC2`, which inhibition is on record?
Answer: 13.4%

Question: For `C=C1C(=O)[C@]23C[C@H]1CCC2[C@@]1(C)C(C[C@@H]3O)[C@](C)(C(=O)O)CC[C@@H]1O` (stereo not given in full), which inhibition is on record?
Answer: 71.9% (active)

Question: Which inhibition does the source give for `C[C@@H]1CN([C@H](C)CO)C(=O)c2cc(NS(=O)(=O)c3ccccc3)ccc2O[C@H]1CN(C)S(=O)(=O)c1ccc(Cl)cc1` here?
Answer: 3.11%

Question: For `COc1ccc(C#Cc2ccc([C@H]3[C@@H](CO)N4CCCCN(C(=O)Nc5ccccc5)C[C@H]34)cc2)cc1`, which inhibition is on record?
Answer: 85.6% (active)

Question: Which inhibition does the source give for `CS(=O)(=O)Nc1cccc(-c2cn3ccccc3n2)c1` here?
Answer: -44.1%

Question: Which inhibition does the source give for `C[C@@H]1CCCCO[C@H](CN(C)S(=O)(=O)c2ccccc2)[C@@H](C)CN([C@@H](C)CO)C(=O)c2cc(NS(=O)(=O)c3ccccc3)ccc2O1` here?
Answer: 0.573%

Question: For `COc1ccc(N2CCN(C3CCCCC3NS(=O)(=O)c3ccccc3)CC2)cc1` (stereo not given), which inhibition is on record?
Answer: 19.3%

Question: For `C[C@@H]1CCCCO[C@H](CN(C)Cc2ccncc2)[C@@H](C)CN([C@H](C)CO)C(=O)c2cc(NC(=O)CCCN(C)C)ccc2O1`, which inhibition is on record?
Answer: -4.23%

Question: With `CC(=O)N(C)C[C@@H]1Oc2ncc(C#Cc3ccc(F)cc3)cc2C(=O)N([C@H](C)CO)C[C@@H]1C` as the compound, how does the inhibition read?
Answer: -8.23%

Question: For `CC(C)=CCc1ccc(O)c(=O)cc1C(C)C`, which inhibition is on record?
Answer: 79.1% (active)

Question: With `Cc1c(C)n(Cc2ccc(Cl)cc2)c2ccc(C(=O)NCCCN3CCOCC3)cc12` as the compound, how does the inhibition read?
Answer: 15.4%

Question: For `CNC(=O)C[C@@H]1CC[C@@H]2[C@@H](COc3ccc(NC(=O)c4ccc(F)cc4)cc3C(=O)N2C)O1`, which inhibition is on record?
Answer: -7.92%

Question: Which inhibition does the source give for `CO[C@@H]1CC[C@H]2CCN(C)C(=O)C[C@@H](c3ccccc3)CN(C)C(=O)c3cc(C#N)ccc3OC[C@@H]1O2` here?
Answer: 5.74%

Question: For `O=C(C[C@@H]1CC[C@@H]2[C@H](COC[C@H](O)CN2C(=O)Nc2cccc(Cl)c2)O1)NCCCN1CCOCC1`, which inhibition is on record?
Answer: -32.8%

Question: For `Cc1ccc(C(=O)Oc2ccc(C(=S)N3CCOCC3)cc2)cc1`, which inhibition is on record?
Answer: -7.47%

Question: For `C[C@H](CO)N1C[C@H](C)[C@@H](CN(C)S(=O)(=O)c2cccc(F)c2)OCc2ccccc2-c2c(n(C)c3ccccc23)C1=O`, which inhibition is on record?
Answer: 83.4% (active)

Question: Which inhibition does the source give for `O=C(CCl)Nc1cccc(CP(=O)(c2ccccc2)c2ccccc2)c1` here?
Answer: 18.2%

Question: With `C[C@@H]1CCCCO[C@H](CN(C)Cc2ccncc2)[C@H](C)CN([C@H](C)CO)C(=O)c2cc(NC(=O)Nc3ccccc3)ccc2O1` as the compound, how does the inhibition read?
Answer: 18.7%

Question: Which inhibition does the source give for `CN(C)CC#Cc1ccc([C@H]2[C@@H](CO)N(C(=O)C3CCC3)[C@H]2C#N)cc1` here?
Answer: 3.44%

Question: Which inhibition does the source give for `COc1cccc(S(=O)(=O)N2CCCCN3[C@H](CO)[C@H](c4ccc(C#CC5CC5)cc4)[C@H]3C2)c1` here?
Answer: 12.2%

Question: For `O=C(C[C@@H]1CC[C@@H](NC(=O)CC2CC2)[C@H](CO)O1)NCc1ccc(-c2ccccc2)cc1`, which inhibition is on record?
Answer: 2.89%

Question: Which inhibition does the source give for `Cc1ccnc(NC(=O)C2CCN(S(=O)(=O)c3c(C)c(C)cc(C)c3C)CC2)c1` here?
Answer: 74.9% (active)

Question: Which inhibition does the source give for `CC1Cc2ccccc2N1C(=O)CSc1nnc(C2CC2)n1C` (stereo not given) here?
Answer: 78.3% (active)

Question: Which inhibition does the source give for `OCCCNc1nccc(-c2cc(Nc3cccc(Cl)c3)ncn2)n1` here?
Answer: 107% (active)

Question: Which inhibition does the source give for `Cc1cc(OC(=O)NCCc2ccc(F)cc2)ccc1F` here?
Answer: -1.24%

Question: With `C[C@H]1CN([C@@H](C)CO)C(=O)Cc2cc(NC(=O)Nc3ccc4c(c3)OCO4)ccc2O[C@H]1CN(C)Cc1ccc(C(=O)Nc2ccccc2N)cc1` as the compound, how does the inhibition read?
Answer: 37.5%

Question: For `CC(C)NC(=O)N1C[C@@H]2[C@H](c3ccccc31)[C@H](CO)N2C(=O)c1ccccn1`, which inhibition is on record?
Answer: -13.7%

Question: For `CCCN1C[C@@H](C)[C@@H](OC)CN(C)C(=O)c2ccc(NC(=O)c3ccc(F)cc3)cc2OC[C@@H]1C`, which inhibition is on record?
Answer: -1.32%

Question: Which inhibition does the source give for `CC(C)NC(=O)N1[C@H](CO)[C@@H]2c3ccccc3N(C(=O)c3ccccc3F)C[C@@H]21` here?
Answer: -9.8%

Question: With `O=S(=O)(NC1CCCCC1N1CCN(c2ccccc2F)CC1)c1ccccc1` (stereo not given) as the compound, how does the inhibition read?
Answer: 101% (active)

Question: For `Cc1cccc(-c2nc3ccc(C(=O)NCCN4CCN(C)CC4)cc3nc2-c2cccc(C)c2)c1`, which inhibition is on record?
Answer: 50.9%

Question: With `C[C@@H]1CCCCO[C@@H](CN(C)Cc2ccc(Cl)c(Cl)c2)[C@H](C)CN([C@@H](C)CO)C(=O)c2cc(NS(C)(=O)=O)ccc2O1` as the compound, how does the inhibition read?
Answer: 6.58%

Question: With `COc1ccc(NC(=O)Nc2ccc3c(c2)[C@@H]2C[C@H](CC(=O)N[C@@H](C)c4ccccc4)O[C@@H](CO)[C@@H]2O3)cc1` as the compound, how does the inhibition read?
Answer: -20.1%

Question: With `C[C@@H]1CN([C@@H](C)CO)C(=O)Cc2cc(NC(=O)CCCN(C)C)ccc2O[C@@H]1CN(C)Cc1ccc(-c2ccccc2)cc1` as the compound, how does the inhibition read?
Answer: 10.4%

Question: Which inhibition does the source give for `COc1cccc(S(=O)(=O)N[C@@H]2CC[C@H](CCNC(=O)Cc3ccncc3)O[C@@H]2CO)c1` here?
Answer: -23.7%

Question: For `CCNC(=O)Nc1ccc2c(c1)C(=O)N(C)[C@H]1CC[C@@H](CC(=O)N[C@H](C)c3ccccc3)O[C@@H]1CO2`, which inhibition is on record?
Answer: -19%

Question: For `O=C([C@H]1[C@H](CO)[C@H]2Cn3c(ccc(C4=CCCC4)c3=O)[C@@H]1N2C(=O)c1ccncc1)N1CCCCC1`, which inhibition is on record?
Answer: 0.28%

Question: For `C[C@@H]1CCCCO[C@H](CN(C)C(=O)NC2CCCCC2)[C@H](C)CN([C@H](C)CO)C(=O)c2cc(NC(=O)Nc3ccc(F)cc3)ccc2O1`, which inhibition is on record?
Answer: 70.7% (active)

Question: For `COc1cccc(S(=O)(=O)N(C)C[C@@H]2Oc3cc(C4=CCCCC4)ccc3S(=O)(=O)N([C@H](C)CO)C[C@H]2C)c1`, which inhibition is on record?
Answer: 65.8% (active)

Question: With `CC(=O)N1[C@H](CO)[C@H](c2ccc(-c3ccccc3)cc2)[C@H]1CNC(=O)C1CC1` as the compound, how does the inhibition read?
Answer: -4.5%

Question: Which inhibition does the source give for `COc1ccccc1-c1ccc2c(c1)O[C@H](CN(C)C(=O)c1cccnc1)[C@@H](C)CN([C@H](C)CO)S2(=O)=O` here?
Answer: 15%

Question: With `C[C@@H]1CCCCO[C@@H](CN(C)Cc2ccc(C(=O)O)cc2)[C@@H](C)CN([C@@H](C)CO)C(=O)c2cc(NC(=O)Nc3ccc(C(F)(F)F)cc3)ccc2O1` as the compound, how does the inhibition read?
Answer: -6.61%

Question: Which inhibition does the source give for `Cc1ccc(S(=O)(=O)Nc2ccc3c(c2)C(=O)N([C@@H](C)CO)C[C@@H](C)[C@H](CN(C)C(=O)Nc2cccc4ccccc24)OCCCC[C@H](C)O3)cc1` here?
Answer: 22.8%

Question: Which inhibition does the source give for `COc1ccc(/C=C/C(=O)OCC(=O)NCc2cccs2)cc1OC` here?
Answer: 72.7% (active)

Question: For `CCCCCCCCC(=O)NCCOc1ccccc1`, which inhibition is on record?
Answer: 111% (active)

Question: For `O=C(C[C@H]1CC[C@@H]2[C@H](COC[C@H](O)CN2S(=O)(=O)c2ccc(Cl)cc2)O1)N[C@@H]1CCN(Cc2ccccc2)C1`, which inhibition is on record?
Answer: 32.3%

Question: Which inhibition does the source give for `Cc1ccc(C(=O)N2CCN(S(=O)(=O)N3CCOCC3)CC2)cc1` here?
Answer: -3.97%

Question: For `C[C@@H]1CN([C@H](C)CO)C(=O)c2cc(N(C)C)ccc2O[C@@H](C)CCCCO[C@@H]1CN(C)C(=O)CCCN(C)C`, which inhibition is on record?
Answer: -0.0835%

Question: With `O=C(C[C@@H]1CC[C@H]2[C@@H](COC[C@@H](O)CN2Cc2nccs2)O1)NCc1ccc(-c2ccccc2)cc1` as the compound, how does the inhibition read?
Answer: 23%
